Where “and” joins values, the source holds several entries; their conditions need not be identical. Equal values may be shown once. Compounds without any hit were thinned out: in the full panel of roughly 83,000, 20% have a hit.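 Treatment: one concentration, 48 hours, 96-well format. Scoring: percent growth, with anything below 10 considered active.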 Calls of active or inactive are those of the source.
The compounds below were run on HL-60(TB) leukemia (assay: NCI-60 one-dose screen, 48 h (100 = growth as untreated, 0 = no growth, -100 = all killed)). Conditions: 10 µM unless noted.

Compound | growth
O=C1c2ccccc2CN1c1ccccc1 | 75.1% (inactive)
CCOC(=O)C#Cc1c(C(=O)OCC)nnn1[C@@H]1O[C@H](CO)[C@H]2OC3(CCCCC3)O[C@H]21 | 52.8% (inactive)
CCCCOc1ccc(NC(=O)n2nc(N=NN(C)C)c3ccc(Cl)cc32)cc1 | 107% (inactive)
O=[N+]([O-])c1cccc(-c2nc3cc4nc5ccccc5[nH]c4cc3n2)c1 | 91.5% (inactive)
COc1cc(CNC(=O)CCCC/C=C/C(C)C)ccc1OCc1nnc(Nc2ccc([N+](=O)[O-])cc2)o1 | 101% (inactive)
COc1ccc(S(=O)(=O)N2CCCCCC2)cc1NC(=O)c1[nH]c(C)c2c1CCCCC2=O | 7.56% (active)
COc1cc(/C=C/c2ccccc2)cc(OC)c1 | 96.2% (inactive)
COc1ccc(-c2c(N)n[nH]c2-c2cc(OC)c3c(c2)OCCO3)cc1 | 47.1% (inactive)
Cc1cc(C(=O)c2ccc(Cl)cc2)ccc1O | 147% (inactive)
CS(=O)(=O)OCCN(CCOS(C)(=O)=O)c1ccc(/C=N/Nc2ccc([N+](=O)[O-])cc2[N+](=O)[O-])cc1 | 71.6% (inactive)
CC(=O)Oc1cc(C(=O)O)cc(OC(C)=O)c1OC(C)=O | 108% (inactive) and 88.2% (inactive)
Cc1ccc([C@@H]2C[C@H](O)Cc3ccccc3N2)s1 | 121% (inactive)
O=c1c2ccccc2nc2n1Cc1nc3ccccc3c(=O)n1C2 | 100% (inactive) and -60.2% (active)
COc1cccc(O)c1O | 73.6% (inactive)
CC(C)Cc1ccc(C(C)C(=O)NCc2c[nH]c3ccc(Cl)cc23)cc1 (centres undefined) | 87.6% (inactive)
COc1ccc(OC)c(/C=C2\COc3ccc(O)cc3C2=O)c1 | 82.2% (inactive)
CN1CCN(C2=Nc3ccccc3Oc3ccc(Cl)cc32)CC1 | 91.8% (inactive)
Fc1ccc(-c2nnc(-c3c(-c4ccc(F)cc4)nc4ncccn34)o2)cc1 | 87.8% (inactive)
COc1ccc(-c2cc(-c3ccc(Cl)cc3)nc(SCCCCCCC(=O)NO)n2)cc1OC | 19% (inactive)
O=c1cc(-c2ccccc2)oc2c(O)c(O)ccc12 | 59.4% (inactive)

Compound | growth
CCCCCCCCN=C(NCCCCCCCC)SCc1cccc2ccccc12 | -43.4% (active)
FC(F)(F)c1ccc2c(c1)N(CCCN1CCN(C3CC3)CC1)c1ccccc1S2 | 25.6% (inactive)
O=c1ccn(-c2ncnc3nc[nH]c23)cc1 | 92.7% (inactive)
CNC(=O)Nc1ccc(-c2nc(N3CCOCC3)nc3c2cnn3C2CCOCC2)cc1 | 11.3% (inactive)
O=C(O)C1C(c2ccccc2)c2ccccc2C(O)C1CO (centres undefined) | 102% (inactive)
Nc1cc(-c2nc3sccn3c2-c2ccnc(NCCCNS(=O)(=O)c3ccc(F)cc3)n2)ccc1F | 63.6% (inactive)
COCCNCC(O)Cn1c2ccc(Cl)cc2c2cc(Cl)ccc21 (centres undefined) | -42.6% (active)
O=C(Nc1ccc(F)cc1F)c1cc(Br)ccc1O | -36.2% (active)
COc1ccccc1OC(=O)Oc1ccccc1OC | 101% (inactive) and 98.4% (inactive)
COc1ccc(S(=O)(=O)Nc2cc(/C=C\c3cc(OC)c(OC)c(OC)c3)cc(OC)c2OC)cc1 | -42.1% (active)
N#Cc1c(-c2ccc(C(F)(F)F)cc2)cc(N2CC(O)C2)n2c1nc1ccccc12 | 118% (inactive)
COc1cc(NCC(=O)Nc2cc(Nc3ccc(C)cc3)ncn2)c(Cl)c(OC)c1Cl | 77.2% (inactive)
Cc1ccc(S(=O)(=O)Nc2nc3ccccc3nc2Nc2ccc3nsnc3c2)cc1 | 45.4% (inactive) and 37.2% (inactive)
O=C(CN1CCOCC1)Nc1nc(-c2cc3ccccc3oc2=O)cs1 | 102% (inactive)
Cn1cnc([N+](=O)[O-])c1Sc1nc(N)nc2nc[nH]c12 | 59.9% (inactive)
CCOC(=O)c1ccc2[nH]c(O)c(C(=Nc3ccc(N(C)C(=O)CN4CCN(C)CC4)cc3)c3ccccc3)c2c1 | -52.6% (active)
Nc1nc(N)c2cc(S(=O)(=O)c3ccccc3)ccc2n1 | 23.2% (inactive) and 20.7% (inactive)
Nc1nc2c(s1)CCc1cn(S(=O)(=O)c3ccccc3)cc1-2 | 70.6% (inactive) and 76.2% (inactive)
CCN(CC)CCn1nc2c3c(cccc3c1=O)-c1ccccc1-2 | 16.9% (inactive)

— PubChem BioAssay (NCI)
